PKA-R1A act: activates the PKA-R1A holoenzyme complex; PKA-R1A dissociation, Cy5-IP20 fluorescence polarization; scaled: DMSO 0%, 113 µM cGMP 100%; activation, % at 11.4 µM; 340,000 tested, 0.083% active; AID 504707;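 active means percent activation above the mean of all tested compounds plus 3 SD, cut at about 19% in these data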;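 further: higher means more PKAc released from R1A so a rise in polarization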
PolyA inh: blocks polyadenylation in yeast reporter cells; S. cerevisiae SKY197-pL101 polyadenylation reporter, beta-gal luminescence; efflux-impaired pdr1/pdr3 knockout yeast; score 100 = 6 SD above DMSO; activity score, % at 12 µM; 300,000 tested, 0.02% active; AID 1875;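 active means lowest replicate activity score at least 50, where 100 means six control SD above control mean; inconclusive means lowest score under 50 but half or more replicates reach 50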;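 further: yeast exposed to compound for 9 h at 30 °C; higher score means more reporter readthrough which indicates perturbed polyadenylation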
V-ATPase pH: yeast V-ATPase proton transport regulation by pHLuorin; S. cerevisiae, pHLuorin cytosolic pH fluorescence; AID 504577; 350,000 tested, 0.37% active; response, % at 10 µM; in the data active means response mostly above about 7.3%, no sharp cut-off; inactive means mostly below about 5.4%; further: actives read high
Yeast superoxide: caloric restriction mimetics inhibiting age-related superoxide in yeast | 330,000 tested, 0.18% active | superoxide response (% of plate mean), % at 10 µM | S. cerevisiae aged cells, superoxide DHE fluorescence; stronger effect = lower value | AID 2690;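 active means superoxide response under a set limit, about three screen SD below normal, cut at about 65% in these data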;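 further: yeast aged for seven days with compound at 30 °C before DHE staining; 100% = average MFI of all compound-treated wells on the plate with controls excluded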
PKA-R2B act: activates the human PKA-R2B holoenzyme complex | P22694+P31323 | PKA-R2B holoenzyme dissociation, Cy5-IP20 fluorescence polarization; R2B truncated from residue 108, S112A mutant; 0% DMSO only, 100% 113 µM cGMP | activation, % at 11.4 µM | 340,000 tested, 0.079% active;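 active means activation above a cutoff set at the mean over all compounds plus 3 SD, cut at about 18% in these data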;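 further: higher means more holoenzyme dissociation and a rise in polarization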
JMJD2C inh: blocks human GASC-1 demethylase activity. Q9H3R0. GST-JMJD2C(1-420) H3K9me3 demethylation, DELFIA europium. inhibition, % at 2.35 µM. 330,000 tested, 0.069% active;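 active means more than half of a compound's replicate wells show inhibition beyond 50%, single wells judged on their own value; inconclusive means some, but no more than half, of replicates pass 50% inhibition; inactive means no replicate passes 50% inhibition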;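 further: signal counts dimethyl H3K9 product captured on neutravidin plate; 0% = median of DMSO wells and 100% = 0.3 times that DMSO median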
Target sequence (Q9H3R0 1-420 limits assumed): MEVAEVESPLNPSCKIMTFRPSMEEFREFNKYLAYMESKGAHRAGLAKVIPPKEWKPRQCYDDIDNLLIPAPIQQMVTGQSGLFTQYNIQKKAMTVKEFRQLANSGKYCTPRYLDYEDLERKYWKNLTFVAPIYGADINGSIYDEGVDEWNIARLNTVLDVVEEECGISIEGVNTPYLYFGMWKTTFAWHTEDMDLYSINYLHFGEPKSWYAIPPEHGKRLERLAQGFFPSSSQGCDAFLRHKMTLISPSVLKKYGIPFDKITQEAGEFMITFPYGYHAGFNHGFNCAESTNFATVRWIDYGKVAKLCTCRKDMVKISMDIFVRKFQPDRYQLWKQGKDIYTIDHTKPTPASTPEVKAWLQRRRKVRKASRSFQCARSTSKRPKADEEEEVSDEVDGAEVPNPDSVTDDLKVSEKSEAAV
Superoxide pick: yeast aging superoxide inhibition, cherry pick confirmation | 850 tested, 1% active | S. cerevisiae aging, superoxide DHE fluorescence; stronger effect = lower value | AID 434994 | shares compounds with Yeast superoxide | superoxide response (% of plate), % at 10 µM;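 active means superoxide signal below 65% of the plate average of sample wells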;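 further: cells aged with compound for 7 days at 30 degrees C before staining; 100% equals mean DHE fluorescence of all compound wells on the plate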
DHE counter: counter-screen for compounds affecting DHE oxidation and fluorescence in yeast | S. cerevisiae BY4741, flow cytometry; stronger effect = lower value | shares compounds with Yeast superoxide | AID 435000 | fluorescence response, % at 10 µM | 850 tested, under 10 active;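 active means fluorescence response below 15%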;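 further: percent of the mean fluorescence averaged over all compound wells on the plate; lower means stronger quenching of DHE signal or ROS scavenging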
* marks the source's active call; other numbers are inactive results; ? = inconclusive; . = no result given. The list is not random: actives were taken first. Their share in the collection is about 0.78%.

SMILES	PKA-R1A act	PolyA inh	V-ATPase pH	Yeast superoxide	PKA-R2B act	JMJD2C inh	Superoxide pick	DHE counter
Cc1ccc(C(=O)c2ccc(C)cc2)cc1	-9.5	7.9	-0.4	110.0	-12.8	10.4	.	.
O=c1[nH]c2ccc(NC(=S)NC3CCCCC3)cc2[nH]1	-8.2	-6.8	-2.1	87.8	-6.5	-25.1	.	.
Cc1ccc(/C=N/NC(=O)c2nnn(-c3nonc3N)c2CNc2ccccc2)cc1	-3.0	-2.6	-0.9	64.8*	-7.9	3.8	122.0	106.6
O=C(Nc1ccccc1)c1ccc(Nc2c([N+](=O)[O-])cc([N+](=O)[O-])c3ccccc23)cc1	-0.7	-44.8	-3.3	124.0	-4.1	-11.3	.	.
COc1ccccc1NC(=O)N1C2CCCC1CC(NC(=O)c1ccccc1)C2 (stereo not given)	-3.4	-2.2	0.5	82.0	2.3	-5.5	.	.
CC(C)Cn1c2ccccc2c2cc(C(=O)O)ccc21	1.3	-20.7	-0.8	120.9	4.4	1.4	110.5	91.1
O=C(N/N=C/c1ccco1)c1[nH]ncc1Br	-5.3	.	1.4	61.2*	6.4	-12.7	95.9	93.5
O=C(Nc1ccc2c(c1)OCO2)c1noc2c1CCCC2	-0.2	-5.0	1.4	100.4	2.7	-15.3	.	.
COc1ccc(C(=O)CN2C(=O)c3ccccc3C2=O)c(OC)c1	-2.5	3.1	0.4	62.6*	-6.1	-28.9	117.6	117.4
O=C(CN1CCN(c2ccccn2)CC1)Nc1ccc(OC(F)(F)F)cc1	7.7	-7.0	2.2	109.5	8.8	4.8	94.2	111.4
Cc1noc(NS(=O)(=O)c2ccc(N/C=C/C(=O)c3ccc4c(c3)OCO4)cc2)c1C	-6.5	11.9	0.4	64.8*	-4.0	7.7	103.4	123.2
NS(=O)(=O)c1ccc(N2CCOCC2)c(C(=O)NCc2ccc3c(c2)OCO3)c1	4.5	.	-1.9	.	-5.7	.	.	.
O=S(=O)(Nc1cccc(-c2ccc3nncn3n2)c1)c1ccc(Cl)s1	-1.3	-0.1	-1.1	116.1	-6.7	1.9	.	.
O=C(Cc1ccc(-n2c(=S)[nH]c3ccccc3c2=O)cc1)N1CCN(c2ccccc2)CC1	-1.4	-8.4	2.3	65.3*	-13.3	3.1	95.5	93.3
O=C(CCCn1c(=O)oc2ccccc21)NNC(=O)COc1ccc(F)cc1	5.7	.	1.5	103.0	-6.9	6.7	.	.
CC1(C)CC(=O)C/C(=N/NC(=O)COc2ccc3ccccc3c2Br)C1	2.2	-16.4	1.4	104.7	-10.7	6.7	.	.
CCOc1cccc(-c2nnc(SCC(=O)Nc3cccc(OC)c3)n2N)c1	-7.0	-11.8	6.8	.	-1.4	28.7	104.3	99.8
CCOC(=O)c1nc2ccccc2nc1C	-9.3	21.8	2.7	78.5	-9.1	2.4	.	.
Oc1ccc(-c2csc(Nc3ncccn3)n2)cc1O	-12.8	8.3	3.1	.	-11.7	24.8	.	.
Cc1ccccc1-c1nc(CS(=O)(=O)CC(=O)NCCCN2CC(C)CC(C)C2)c(C)o1 (stereo not given)	-6.2	-10.1	-1.4	65.2*	-7.6	-24.0	93.9	90.3
Cc1cc2ccccn2c1C(=O)c1ccccc1F	-6.9	-5.6	0.5	61.5*	3.0	4.4	97.1	101.5
O=C(c1ccoc1)N1CCN(c2cc(-c3cccc(F)c3)nc3cc(-c4cccc(Cl)c4)nn23)CC1	-0.1	.	0.2	.	-2.3	.	.	.
Cc1ccc(-c2nnc(Nc3ccc(C(=O)N(C)C)cc3)c3ccccc23)cc1S(=O)(=O)NCC1CCCO1 (stereo not given)	2.9	3.8	3.0	97.5	-6.1	-1.4	115.4	115.0
OC(c1ccccc1)C(Nc1ccccn1)c1ccccc1 (stereo not given)	-3.5	.	-5.7	.	-8.3	.	.	.
COc1ccc(CCC(=O)NCCOc2ccc(C)cc2)cc1	-1.1	10.9	0.4	39.3*	1.2	-7.0	94.5	90.9
SMILES	PKA-R1A act	PolyA inh	V-ATPase pH	Yeast superoxide	PKA-R2B act	JMJD2C inh	Superoxide pick	DHE counter
Cc1ccc(S(=O)(=O)N(C)/N=C/c2ccc(N(C)C)cc2)cc1	0.7	-10.9	8.9	97.4	-5.7	-0.9	.	.
C/C(=C\C(=O)OCCCCCCCCC(=O)O)C[C@@H]1OC[C@H](C[C@@H]2O[C@H]2[C@@H](C)[C@H](C)O)[C@@H](O)[C@H]1O	-11.1	33.2	5.8	100.0	-4.3	-9.7	.	.
CCN(CC)S(=O)(=O)c1cc(NC(=O)CN2CCN(c3ccccn3)CC2)ccc1C	-0.9	1.4	-2.0	100.3	6.5	-7.8	97.3	99.8
Cc1ccc(C(=O)N2CCCC(CCC(=O)NCc3ccc(F)c(F)c3)C2)cn1 (stereo not given)	-4.5	0.4	-8.5	.	-12.6	-0.6	.	.
Cc1[nH][nH]c(=O)c1C(c1ccc(O)c(Br)c1)c1c(C)[nH][nH]c1=O	9.7	5.8	-3.7	56.3*	-5.7	-7.6	100.8	101.8
CCOc1ccc(-n2c(=O)c3sccc3n(CC(=O)NC3CCCCC3)c2=O)cc1	6.1	13.1	0.7	96.7	-6.3	4.1	.	.
COc1ccc(C)cc1N(C(=O)c1cccc(F)c1)c1nc2ccccc2s1	-8.3	.	3.7	48.5*	-12.3	5.3	96.5	107.8
C=CCOc1ccc(C(c2c(C)n(C)n(-c3ccccc3)c2=O)c2c(C)n(C)n(-c3ccccc3)c2=O)cc1	-5.6	6.4	0.0	112.2	-7.2	-14.5	.	.
CSCc1c(C(=O)OCC(=O)c2ccc[nH]2)oc2ccccc12	-16.1	.	2.9	.	-14.3	.	.	.
O=C(C1CCCC1)N1CCC(CO)(Cc2ccccc2Cl)CC1	-16.3	4.7	-1.0	85.3	11.1	3.9	.	.
c1ccc(-n2ncc3c(NCc4ccco4)ncnc32)cc1	-2.4	-8.0	-0.2	87.5	4.0	-2.8	90.1	90.5
O=C1NC(Cc2c[nH]c3ccccc23)C(=O)N1Cc1ccc(CN2C(=O)NC(Cc3c[nH]c4ccccc34)C2=O)cc1 (stereo not given)	0.3	-0.5	-0.1	98.4	0.8	7.7	.	.
Cc1ccc(CN(CC(=O)NCCc2ccccc2)C(=O)CCCC(=O)Nc2cc(C)on2)cc1	-7.6	-7.1	2.3	63.6*	2.5	-7.6	108.1	91.2
COc1ccc(-c2sc3cc4c(cc3c2C#CCO)OCO4)cc1	-9.9	.	-3.8	63.0*	-7.7	2.3	103.0	92.4
Cc1nn(-c2nnc(NCc3ccccc3)nn2)c(C)c1Br	-7.7	3.4	1.4	63.4*	-0.1	-4.7	84.7	92.3
CC(=O)Nc1ccc(NC(=O)CN2CCN(c3ccccn3)CC2)cc1	2.3	7.1	-2.3	53.5*	1.5	-15.9	100.6	94.1
COc1ccc([N+](=O)[O-])cc1N(CC(O)CN(C)C)S(=O)(=O)c1ccccc1 (stereo not given)	6.8	-9.5	3.2	54.4*	-4.4	-24.7	105.4	111.2
CC1(C)Cc2nc3oc4c(NCCCN5CCOCC5)ncnc4c3cc2CO1	3.8	-8.7	2.8	100.4	6.8	2.1	.	.
Cc1cc(N)n2nc(-c3ccccc3)c(-c3ccccc3)c2n1	8.7	13.9	-4.3	105.6	2.5	-5.4	99.9	93.2
